Results published in publication PMC7862700, “An all-to-all approach to the identification of sequence-specific readers for epigenetic DNA modifications on cytosine”.

Legend:
Test in all cases: DAPPL (digital affinity profiling via proximity ligation, sequencing); 10 mM Tris-HCl pH 7.5, 50 mM NaCl, 1 mM DTT, 4% glycerol, room temperature, 30 min; GST-TFs on glutathione beads, 16-mer random dsDNA library, 0.1% formaldehyde crosslink after washing; high values mean tight binding
Details in all cases: protein: recombinant; tags: N-terminal GST; dsDNA, one strand shown
FLI1 = biological target: T1, FLI1 (Homo sapiens, UniProt Q01543 1-452)
T1 sequence: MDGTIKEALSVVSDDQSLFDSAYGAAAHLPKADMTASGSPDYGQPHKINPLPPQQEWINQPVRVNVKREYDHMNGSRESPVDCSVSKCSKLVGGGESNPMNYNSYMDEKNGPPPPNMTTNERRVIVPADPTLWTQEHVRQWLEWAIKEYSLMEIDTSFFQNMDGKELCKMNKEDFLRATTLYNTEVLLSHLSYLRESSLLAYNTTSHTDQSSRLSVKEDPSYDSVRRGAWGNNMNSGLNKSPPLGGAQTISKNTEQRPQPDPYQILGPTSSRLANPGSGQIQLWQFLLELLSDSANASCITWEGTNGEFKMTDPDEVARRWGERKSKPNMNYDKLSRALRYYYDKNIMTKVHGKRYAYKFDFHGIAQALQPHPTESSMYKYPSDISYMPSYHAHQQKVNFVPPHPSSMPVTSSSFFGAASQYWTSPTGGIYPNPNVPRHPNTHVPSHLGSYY
How it was run: (§1)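 Human transcription factors carrying a GST fusion were produced in yeast, bound to glutathione beads, tagged with DNA barcodes and pooled together with a tag-only sample. Each pool was held with 200 nmole of a random double-stranded 16-mer DNA library in Tris/NaCl/DTT/glycerol buffer for 30 min at room temperature, then washed, crosslinked in 0.1% formaldehyde, proximity-ligated with BsaI/T4 ligase (1 h, 37 °C), PCR-amplified and sequenced on an Illumina NextSeq500. Binding signal is the read frequency of each hexamer for a given factor divided by its frequency in the tag-only sample.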

ELK1 = biological target: T2, ELK1 (Homo sapiens, UniProt P19419 1-428)
T2 sequence: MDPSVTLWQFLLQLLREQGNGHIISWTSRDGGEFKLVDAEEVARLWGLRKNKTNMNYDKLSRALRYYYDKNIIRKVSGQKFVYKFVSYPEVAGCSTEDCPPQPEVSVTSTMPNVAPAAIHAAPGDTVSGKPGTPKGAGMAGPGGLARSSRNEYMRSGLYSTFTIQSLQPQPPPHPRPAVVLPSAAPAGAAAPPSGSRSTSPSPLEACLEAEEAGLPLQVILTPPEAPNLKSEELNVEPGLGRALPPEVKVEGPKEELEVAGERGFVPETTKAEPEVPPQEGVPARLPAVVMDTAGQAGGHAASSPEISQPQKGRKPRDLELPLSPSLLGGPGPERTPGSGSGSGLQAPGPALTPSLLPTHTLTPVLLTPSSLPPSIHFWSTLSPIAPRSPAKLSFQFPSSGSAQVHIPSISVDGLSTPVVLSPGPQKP
How it was run: as §1

GABPA = biological target: T3, GABPA (Homo sapiens, UniProt Q06546 1-454)
T3 sequence: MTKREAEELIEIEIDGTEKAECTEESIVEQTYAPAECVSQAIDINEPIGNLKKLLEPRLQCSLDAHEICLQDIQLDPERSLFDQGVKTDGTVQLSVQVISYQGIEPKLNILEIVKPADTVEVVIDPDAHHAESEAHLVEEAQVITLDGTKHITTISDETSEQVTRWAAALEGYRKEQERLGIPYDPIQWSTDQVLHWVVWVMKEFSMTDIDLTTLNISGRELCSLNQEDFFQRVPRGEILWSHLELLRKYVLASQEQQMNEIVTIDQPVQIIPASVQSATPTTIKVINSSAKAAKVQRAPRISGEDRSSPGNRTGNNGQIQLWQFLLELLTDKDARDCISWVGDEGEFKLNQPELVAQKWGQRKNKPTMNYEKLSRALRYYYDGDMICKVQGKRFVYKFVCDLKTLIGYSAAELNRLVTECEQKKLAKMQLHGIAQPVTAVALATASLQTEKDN
How it was run: as §1

ERG = biological target: T4, ERG (Homo sapiens, UniProt P11308 1-479)
T4 sequence: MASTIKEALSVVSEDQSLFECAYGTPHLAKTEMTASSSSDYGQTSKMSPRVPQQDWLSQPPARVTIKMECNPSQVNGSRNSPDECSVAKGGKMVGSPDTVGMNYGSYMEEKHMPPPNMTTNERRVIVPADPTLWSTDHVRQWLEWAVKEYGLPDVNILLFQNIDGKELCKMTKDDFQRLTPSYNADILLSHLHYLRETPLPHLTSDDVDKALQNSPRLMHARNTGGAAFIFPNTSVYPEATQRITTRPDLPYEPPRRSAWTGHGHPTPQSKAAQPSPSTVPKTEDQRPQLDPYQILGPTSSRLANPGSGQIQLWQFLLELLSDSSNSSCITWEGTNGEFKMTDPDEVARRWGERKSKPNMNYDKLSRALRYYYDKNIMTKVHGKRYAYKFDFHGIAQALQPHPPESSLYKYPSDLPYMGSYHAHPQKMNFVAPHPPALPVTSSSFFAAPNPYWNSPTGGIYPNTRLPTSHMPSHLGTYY
How it was run: as §1

ELF1 = ELF1 (Homo sapiens, UniProt P32519 1-619)
How it was run: as §1

EHF = biological target: T5, EHF (Homo sapiens, UniProt Q9NZC4 1-300)
T5 sequence: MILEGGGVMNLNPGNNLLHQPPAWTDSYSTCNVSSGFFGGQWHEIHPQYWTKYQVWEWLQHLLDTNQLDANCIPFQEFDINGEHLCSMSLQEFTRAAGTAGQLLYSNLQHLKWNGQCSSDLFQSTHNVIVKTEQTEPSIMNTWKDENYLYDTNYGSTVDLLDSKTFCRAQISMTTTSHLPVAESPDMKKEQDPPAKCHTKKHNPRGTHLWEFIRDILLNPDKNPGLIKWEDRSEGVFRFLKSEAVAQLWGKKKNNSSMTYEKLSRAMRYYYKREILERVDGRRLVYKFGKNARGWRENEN
How it was run: as §1

SPI1 = SPI1 (Homo sapiens, UniProt P17947 1-270)
How it was run: as §1

FEV = biological target: T6, FEV (Homo sapiens, UniProt Q99581 1-238)
T6 sequence: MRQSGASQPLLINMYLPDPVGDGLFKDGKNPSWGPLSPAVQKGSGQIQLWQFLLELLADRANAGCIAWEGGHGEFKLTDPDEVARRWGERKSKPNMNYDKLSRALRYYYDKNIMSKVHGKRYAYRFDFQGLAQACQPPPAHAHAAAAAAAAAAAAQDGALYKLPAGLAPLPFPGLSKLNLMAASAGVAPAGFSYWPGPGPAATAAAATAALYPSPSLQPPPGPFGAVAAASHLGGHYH
How it was run: as §1

ETV5 = ETV5 (Homo sapiens, UniProt P41161 1-510)
How it was run: as §1

SPIC = biological target: T7, SPIC (Homo sapiens, UniProt Q8N5J4 1-248)
T7 sequence: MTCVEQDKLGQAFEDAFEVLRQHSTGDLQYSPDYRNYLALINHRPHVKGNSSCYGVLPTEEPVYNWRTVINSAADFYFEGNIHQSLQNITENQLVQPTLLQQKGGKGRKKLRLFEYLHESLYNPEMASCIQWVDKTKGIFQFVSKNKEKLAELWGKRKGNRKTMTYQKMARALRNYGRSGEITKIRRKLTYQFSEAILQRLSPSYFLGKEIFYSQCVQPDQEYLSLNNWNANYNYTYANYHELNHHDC
How it was run: as §1

ELF4 = ELF4 (Homo sapiens, UniProt Q99607 1-663)
How it was run: as §1

ETV1 = ETV1 (Homo sapiens, UniProt P50549 1-477)
How it was run: as §1

ERF = biological target: T8, ERF (Homo sapiens, UniProt P50548 1-548)
T8 sequence: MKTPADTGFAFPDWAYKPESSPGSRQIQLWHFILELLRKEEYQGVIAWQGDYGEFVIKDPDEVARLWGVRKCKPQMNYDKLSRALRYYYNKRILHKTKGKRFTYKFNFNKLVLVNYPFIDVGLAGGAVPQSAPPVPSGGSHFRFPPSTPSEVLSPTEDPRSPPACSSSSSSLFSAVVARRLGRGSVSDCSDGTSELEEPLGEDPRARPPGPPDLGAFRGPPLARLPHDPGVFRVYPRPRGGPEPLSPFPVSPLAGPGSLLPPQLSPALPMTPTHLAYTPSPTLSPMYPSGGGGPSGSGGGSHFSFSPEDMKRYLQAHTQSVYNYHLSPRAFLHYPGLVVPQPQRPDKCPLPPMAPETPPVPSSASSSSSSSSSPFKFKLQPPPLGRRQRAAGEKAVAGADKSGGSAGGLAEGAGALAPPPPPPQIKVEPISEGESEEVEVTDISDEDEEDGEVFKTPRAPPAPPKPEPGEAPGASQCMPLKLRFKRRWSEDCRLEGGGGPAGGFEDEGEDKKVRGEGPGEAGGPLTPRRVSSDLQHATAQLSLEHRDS
How it was run: as §1

ETV3L = biological target: T9, ETV3L (Homo sapiens, UniProt Q6ZN32 1-361)
T9 sequence: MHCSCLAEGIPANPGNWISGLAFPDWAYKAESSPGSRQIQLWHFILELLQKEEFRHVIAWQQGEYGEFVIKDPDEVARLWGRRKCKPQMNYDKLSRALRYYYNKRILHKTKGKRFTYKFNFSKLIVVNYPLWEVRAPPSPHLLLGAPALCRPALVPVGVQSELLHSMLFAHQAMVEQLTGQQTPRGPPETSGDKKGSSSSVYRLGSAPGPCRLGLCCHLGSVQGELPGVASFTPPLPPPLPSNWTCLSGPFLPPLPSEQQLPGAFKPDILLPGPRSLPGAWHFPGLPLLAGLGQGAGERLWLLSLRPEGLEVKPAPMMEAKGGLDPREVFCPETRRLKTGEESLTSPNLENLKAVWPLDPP
How it was run: as §1

ETS2 = biological target: T10, ETS2 (Homo sapiens, UniProt P15036 1-469)
T10 sequence: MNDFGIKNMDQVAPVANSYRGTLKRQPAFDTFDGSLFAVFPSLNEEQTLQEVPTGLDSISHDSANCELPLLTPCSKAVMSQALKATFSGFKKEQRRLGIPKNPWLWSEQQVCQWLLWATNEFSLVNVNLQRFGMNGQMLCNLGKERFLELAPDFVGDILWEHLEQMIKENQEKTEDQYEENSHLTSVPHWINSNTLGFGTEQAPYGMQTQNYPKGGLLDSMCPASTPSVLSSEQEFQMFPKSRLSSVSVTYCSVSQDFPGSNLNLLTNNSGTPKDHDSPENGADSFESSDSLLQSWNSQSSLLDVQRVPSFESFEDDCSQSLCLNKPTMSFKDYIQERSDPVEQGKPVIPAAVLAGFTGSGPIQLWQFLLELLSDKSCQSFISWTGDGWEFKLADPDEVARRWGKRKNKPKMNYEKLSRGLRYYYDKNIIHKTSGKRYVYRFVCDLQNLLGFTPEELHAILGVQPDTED
How it was run: as §1

ETV3 = biological target: T11, ETV3 (Homo sapiens, UniProt P41162-2 1-143)
T11 sequence: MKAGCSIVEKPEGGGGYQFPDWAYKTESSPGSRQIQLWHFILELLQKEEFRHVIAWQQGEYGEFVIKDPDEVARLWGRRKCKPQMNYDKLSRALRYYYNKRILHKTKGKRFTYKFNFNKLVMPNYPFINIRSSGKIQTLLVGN
How it was run: as §1

ETV6 = ETV6 (Homo sapiens, UniProt P41212 1-452)
How it was run: as §1

SPIB = SPIB (Homo sapiens, UniProt Q01892 1-262)
How it was run: as §1

ELK3 = biological target: T12, ELK3 (Homo sapiens, UniProt P41970 1-407)
T12 sequence: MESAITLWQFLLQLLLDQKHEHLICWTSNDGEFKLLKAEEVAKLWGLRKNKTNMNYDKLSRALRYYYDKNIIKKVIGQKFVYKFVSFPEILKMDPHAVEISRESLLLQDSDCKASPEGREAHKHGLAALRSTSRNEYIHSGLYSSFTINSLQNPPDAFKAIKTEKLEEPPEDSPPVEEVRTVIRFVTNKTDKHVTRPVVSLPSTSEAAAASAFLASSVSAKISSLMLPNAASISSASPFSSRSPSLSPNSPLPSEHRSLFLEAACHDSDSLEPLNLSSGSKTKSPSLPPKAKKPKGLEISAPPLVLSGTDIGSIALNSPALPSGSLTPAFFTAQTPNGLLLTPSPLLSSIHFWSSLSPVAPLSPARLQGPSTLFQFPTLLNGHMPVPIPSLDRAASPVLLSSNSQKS
How it was run: as §1

Chain of ETV5 (P41161 whole entry): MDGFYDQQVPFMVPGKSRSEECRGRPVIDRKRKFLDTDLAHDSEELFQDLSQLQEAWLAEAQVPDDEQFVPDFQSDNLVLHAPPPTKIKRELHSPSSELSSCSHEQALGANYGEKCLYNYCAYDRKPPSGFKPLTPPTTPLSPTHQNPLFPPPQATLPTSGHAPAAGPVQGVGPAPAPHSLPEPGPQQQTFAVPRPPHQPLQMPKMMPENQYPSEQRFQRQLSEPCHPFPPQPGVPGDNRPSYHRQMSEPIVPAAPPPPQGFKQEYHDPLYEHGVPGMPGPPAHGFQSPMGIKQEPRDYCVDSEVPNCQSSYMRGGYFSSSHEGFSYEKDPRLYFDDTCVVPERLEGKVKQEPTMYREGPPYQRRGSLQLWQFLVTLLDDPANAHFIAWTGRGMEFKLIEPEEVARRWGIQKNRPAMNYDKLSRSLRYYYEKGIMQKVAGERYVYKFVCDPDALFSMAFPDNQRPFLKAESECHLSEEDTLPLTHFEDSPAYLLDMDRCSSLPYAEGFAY
Chain of ELF4 (Q99607 whole entry): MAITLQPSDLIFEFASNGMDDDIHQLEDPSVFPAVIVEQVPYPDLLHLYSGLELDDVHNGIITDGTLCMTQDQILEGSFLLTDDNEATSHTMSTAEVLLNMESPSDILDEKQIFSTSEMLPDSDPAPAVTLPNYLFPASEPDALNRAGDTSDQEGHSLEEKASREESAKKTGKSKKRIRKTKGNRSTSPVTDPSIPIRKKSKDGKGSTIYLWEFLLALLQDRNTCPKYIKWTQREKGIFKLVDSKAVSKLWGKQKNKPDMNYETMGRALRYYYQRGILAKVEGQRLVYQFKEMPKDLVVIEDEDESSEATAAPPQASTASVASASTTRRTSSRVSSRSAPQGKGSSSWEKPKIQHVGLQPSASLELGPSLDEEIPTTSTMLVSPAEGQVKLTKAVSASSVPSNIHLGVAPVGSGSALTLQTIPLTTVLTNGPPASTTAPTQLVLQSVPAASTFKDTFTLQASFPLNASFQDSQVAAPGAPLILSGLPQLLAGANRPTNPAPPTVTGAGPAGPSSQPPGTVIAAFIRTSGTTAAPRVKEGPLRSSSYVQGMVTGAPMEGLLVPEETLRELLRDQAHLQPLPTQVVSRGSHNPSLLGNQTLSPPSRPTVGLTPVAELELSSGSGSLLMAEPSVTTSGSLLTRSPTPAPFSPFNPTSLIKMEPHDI
Chain of ETV6 (P41212 whole entry): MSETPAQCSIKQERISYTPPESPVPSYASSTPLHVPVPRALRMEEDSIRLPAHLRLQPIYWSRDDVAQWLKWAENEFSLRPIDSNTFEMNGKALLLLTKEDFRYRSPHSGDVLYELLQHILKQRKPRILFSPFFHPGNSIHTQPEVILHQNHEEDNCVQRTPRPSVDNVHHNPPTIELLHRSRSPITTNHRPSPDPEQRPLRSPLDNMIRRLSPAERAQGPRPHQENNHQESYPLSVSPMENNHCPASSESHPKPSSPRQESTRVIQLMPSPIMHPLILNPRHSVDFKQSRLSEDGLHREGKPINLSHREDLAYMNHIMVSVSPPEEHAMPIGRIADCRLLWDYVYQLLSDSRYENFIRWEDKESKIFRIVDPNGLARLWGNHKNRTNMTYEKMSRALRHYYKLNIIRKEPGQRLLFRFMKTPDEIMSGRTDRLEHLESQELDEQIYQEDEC
Chain of ETV1 (P50549 whole entry): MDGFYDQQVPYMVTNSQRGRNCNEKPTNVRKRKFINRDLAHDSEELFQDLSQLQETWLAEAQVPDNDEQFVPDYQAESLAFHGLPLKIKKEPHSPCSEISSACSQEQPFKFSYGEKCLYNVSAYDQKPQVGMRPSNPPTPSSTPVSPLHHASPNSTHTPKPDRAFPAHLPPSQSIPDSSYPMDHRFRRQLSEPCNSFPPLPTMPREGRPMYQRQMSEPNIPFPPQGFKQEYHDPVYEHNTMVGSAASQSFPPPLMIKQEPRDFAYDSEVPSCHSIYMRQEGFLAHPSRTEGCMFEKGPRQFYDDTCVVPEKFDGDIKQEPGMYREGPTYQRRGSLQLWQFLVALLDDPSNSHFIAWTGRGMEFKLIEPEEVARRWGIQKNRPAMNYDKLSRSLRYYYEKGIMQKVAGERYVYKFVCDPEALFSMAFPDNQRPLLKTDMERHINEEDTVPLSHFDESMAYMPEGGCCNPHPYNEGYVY
Chain of ELF1 (P32519 whole entry): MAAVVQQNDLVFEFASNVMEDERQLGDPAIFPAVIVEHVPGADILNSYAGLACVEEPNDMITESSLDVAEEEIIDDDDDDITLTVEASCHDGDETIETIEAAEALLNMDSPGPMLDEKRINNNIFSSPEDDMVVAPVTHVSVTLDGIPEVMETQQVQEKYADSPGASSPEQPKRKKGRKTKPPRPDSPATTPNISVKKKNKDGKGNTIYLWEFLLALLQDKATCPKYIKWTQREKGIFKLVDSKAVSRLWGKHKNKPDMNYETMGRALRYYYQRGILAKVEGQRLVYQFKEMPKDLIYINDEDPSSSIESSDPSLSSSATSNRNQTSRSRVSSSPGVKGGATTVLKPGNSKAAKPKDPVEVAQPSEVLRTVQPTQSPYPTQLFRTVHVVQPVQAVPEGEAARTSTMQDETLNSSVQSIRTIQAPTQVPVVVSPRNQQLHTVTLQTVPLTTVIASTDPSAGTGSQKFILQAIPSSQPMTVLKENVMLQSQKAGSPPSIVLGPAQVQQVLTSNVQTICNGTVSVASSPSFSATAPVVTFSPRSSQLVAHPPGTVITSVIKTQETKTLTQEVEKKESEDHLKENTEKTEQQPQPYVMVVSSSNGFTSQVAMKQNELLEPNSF
Chain of SPIB (Q01892 whole entry): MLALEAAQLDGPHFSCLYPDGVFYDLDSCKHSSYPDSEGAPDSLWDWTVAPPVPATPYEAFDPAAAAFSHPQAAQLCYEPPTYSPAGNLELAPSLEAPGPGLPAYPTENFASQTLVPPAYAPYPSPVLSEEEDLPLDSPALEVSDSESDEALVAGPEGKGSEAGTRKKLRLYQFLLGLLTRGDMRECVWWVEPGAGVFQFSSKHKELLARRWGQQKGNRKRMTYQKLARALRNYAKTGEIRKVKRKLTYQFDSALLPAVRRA

Sequence	binding signal (FLI1)	binding signal (ELK1)	binding signal (GABPA)	binding signal (ERG)	binding signal (ELF1)	binding signal (EHF)	binding signal (SPI1)	binding signal (FEV)	binding signal (ETV5)	binding signal (SPIC)	binding signal (ELF4)	binding signal (ETV1)	binding signal (ERF)	binding signal (ETV3L)	binding signal (ETS2)	binding signal (ETV3)	binding signal (ETV6)	binding signal (SPIB)	binding signal (ELK3)
GTACGC	1.05 fold enrichment (6-mer frequency, TF over GST control)	1.03 fold enrichment (6-mer frequency, TF over GST control)	1.04 fold enrichment (6-mer frequency, TF over GST control)	1.09 fold enrichment (6-mer frequency, TF over GST control)	1.05 fold enrichment (6-mer frequency, TF over GST control)	1.03 fold enrichment (6-mer frequency, TF over GST control)	1.05 fold enrichment (6-mer frequency, TF over GST control)	1.1 fold enrichment (6-mer frequency, TF over GST control)	1.08 fold enrichment (6-mer frequency, TF over GST control)	1.2 fold enrichment (6-mer frequency, TF over GST control)	1.05 fold enrichment (6-mer frequency, TF over GST control)	1.09 fold enrichment (6-mer frequency, TF over GST control)	1.05 fold enrichment (6-mer frequency, TF over GST control)	1.11 fold enrichment (6-mer frequency, TF over GST control)	1.06 fold enrichment (6-mer frequency, TF over GST control)	1.14 fold enrichment (6-mer frequency, TF over GST control)	1.07 fold enrichment (6-mer frequency, TF over GST control)	–	–
AACTGA	1.07 fold enrichment (6-mer frequency, TF over GST control)	1.08 fold enrichment (6-mer frequency, TF over GST control)	1.08 fold enrichment (6-mer frequency, TF over GST control)	1.11 fold enrichment (6-mer frequency, TF over GST control)	1.13 fold enrichment (6-mer frequency, TF over GST control)	1.1 fold enrichment (6-mer frequency, TF over GST control)	1.13 fold enrichment (6-mer frequency, TF over GST control)	1.15 fold enrichment (6-mer frequency, TF over GST control)	1.11 fold enrichment (6-mer frequency, TF over GST control)	1.37 fold enrichment (6-mer frequency, TF over GST control)	1.05 fold enrichment (6-mer frequency, TF over GST control)	1.16 fold enrichment (6-mer frequency, TF over GST control)	1.08 fold enrichment (6-mer frequency, TF over GST control)	1.09 fold enrichment (6-mer frequency, TF over GST control)	1.16 fold enrichment (6-mer frequency, TF over GST control)	1.06 fold enrichment (6-mer frequency, TF over GST control)	1.1 fold enrichment (6-mer frequency, TF over GST control)	1.15 fold enrichment (6-mer frequency, TF over GST control)	1.06 fold enrichment (6-mer frequency, TF over GST control)
